From PubChem BioAssay (NCATS)
“And” between values parts separate entries of the source, which are not always exact repeats. Identical values can stand only once. Records with an inconclusive call do not appear. The source made the active and inactive calls. Calls come from the whole dose curve; as a rule, active = well fitted curve in the direction sought with a large enough effect; inconclusive = small, poorly fitted or top-dose-only effect, or another doubt; inactive = no such curve, though single readings can be large; an effect the other way counts as inactive or inconclusive.

Key:
[1] = target: Cellular tumor antigen p53 (Homo sapiens) (UniProt P04637); test: Primary qHTS for small molecule compounds that upregulate eGFP-tagged delta133p53alpha (in N-terminal) cells. (AID 2060322); conditions: NCI-H358 eGFP-delta133p53alpha fluorescence, 24 h; activation: active compounds read high;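 note: series mostly up to about 56 µM; 0% = DMSO vehicle and 100% = reference activator; nearly all actives have a fitted effect of over 75% in size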
Outline: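 NCI-H358 cells pre-induced 24 h with 10 ng/ml doxycycline to express N-terminal eGFP-delta133p53alpha, then dosed 24 h at 37C without doxycycline; fixed, Hoechst-stained, GFP intensity by laser scanning cytometry, normalized to DMSO (0%) and 57.5 uM 5-azacytidine (100%).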

[2] = target: Aldehyde dehydrogenase, mitochondrial (Homo sapiens) (UniProt P05091); test: qHTS for Inhibitors of the Aldehyde Dehydrogenase Family (ALDH2) Primary screen (AID 2061308);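 note: plate controls were vehicle for no effect and reference inhibitor for full effect; nearly all actives have a fitted effect of over 55% in size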
[3] = target: Retinaldehyde dehydrogenase 3 (Homo sapiens) (UniProt P47895); test: qHTS for Inhibitors of the Aldehyde Dehydrogenase Family (ALDH1A3) Primary screen (AID 2061315);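 note: plate controls were DMSO vehicle for no effect and reference inhibitor for full effect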

Sequence of Cellular tumor antigen p53 (Homo sapiens) (P04637 whole entry, looked up): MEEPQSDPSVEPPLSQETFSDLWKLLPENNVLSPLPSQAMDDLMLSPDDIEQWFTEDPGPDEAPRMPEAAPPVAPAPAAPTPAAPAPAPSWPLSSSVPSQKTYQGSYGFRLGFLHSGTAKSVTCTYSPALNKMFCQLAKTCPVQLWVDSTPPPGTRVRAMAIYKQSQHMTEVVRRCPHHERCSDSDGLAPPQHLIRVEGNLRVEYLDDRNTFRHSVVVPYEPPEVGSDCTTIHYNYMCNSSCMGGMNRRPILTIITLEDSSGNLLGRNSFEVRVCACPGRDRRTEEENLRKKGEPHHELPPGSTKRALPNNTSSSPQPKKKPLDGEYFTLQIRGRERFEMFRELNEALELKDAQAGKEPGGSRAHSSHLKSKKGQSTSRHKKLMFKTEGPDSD

O=c1cc(N2CCN(c3cccc(C(F)(F)F)c3)CC2)[nH]c(=O)n1C1CCCCC1
inactive: activation [1] 25% | Potency [2] | Potency [3]

CC(=O)OC1CC2C(C)(C)C(=O)C=CC2(C)C2CC(=O)C3=C(CCC3C3=CC(O)OC3=O)C12C (stereo unspecified)
inactive: activation [1] -12.2% | Potency [2] | Potency [3]

CC(C)(C)NS(=O)(=O)c1cncc(-c2cc(F)c3nc(N)nn3c2)c1
inactive: activation [1] 5.36% | Potency [2] | Potency [3]

CCOc1ccc(-c2ccc(Cn3c(CC(C)(C)C(=O)O)c(SC(C)(C)C)c4cc(OCc5ccc(C)cn5)ccc43)cc2)cn1
inactive: activation [1] -1% and 3% | Potency [2] | Potency [3]

COC(=O)c1cc(OC)c(O[C@@H]2O[C@@H](C)[C@H](O)[C@@H](O)[C@H]2O)c(OC)c1
inactive: activation [1] 1.53% | Potency [2] | Potency [3]

CC1COC2(OC3CC4C5CC(O[C@@H]6O[C@H](C)[C@@H](O[C@@H]7O[C@@H](C)[C@H](O)[C@@H](O)[C@H]7O)[C@H](O)[C@H]6O)C6CC(O)CCC6(C)C5CCC4(C)C3C2C)C(O)C1 (stereo partly specified)
inactive: activation [1] -10.7% | Potency [2] | Potency [3]

C[C@@H]1CC[C@]2(C(=O)OC3OC(CO)C(O)C(O)C3O)CC[C@]3(C)C(=CCC4[C@@]5(C)CC[C@H](O)[C@](C)(C(=O)O)C5CC[C@]43C)C2[C@]1(C)O (stereo partly specified)
inactive: activation [1] -8.93% | Potency [2] | Potency [3]
